Compounds with a hit are over-represented: about 3.7% of the library has one in this group of screens.
D3 ag: activates the human D3 dopamine receptor. P35462. D3R DiscoveRx beta-arrestin cells, luminescence, 90 min. max activation, %. 0.58% of 410,000 active. AID 652048; in the data active = max activation above about 30%
Target sequence (P35462 whole entry, looked up): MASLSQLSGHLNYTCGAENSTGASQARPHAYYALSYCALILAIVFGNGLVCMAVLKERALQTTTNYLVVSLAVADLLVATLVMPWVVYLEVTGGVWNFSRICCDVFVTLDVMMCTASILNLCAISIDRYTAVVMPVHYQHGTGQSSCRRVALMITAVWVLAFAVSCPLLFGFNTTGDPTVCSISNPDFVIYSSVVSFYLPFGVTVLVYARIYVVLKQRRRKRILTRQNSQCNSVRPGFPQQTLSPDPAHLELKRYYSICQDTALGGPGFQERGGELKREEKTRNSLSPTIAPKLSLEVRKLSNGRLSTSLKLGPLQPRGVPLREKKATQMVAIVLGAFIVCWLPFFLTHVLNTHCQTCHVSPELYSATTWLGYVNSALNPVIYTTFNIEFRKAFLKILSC
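Cells at 1500/well, incubated overnight, then treated with pinned compounds (dopamine as control) for 90 min at 37 degrees C. DiscoveRx reagent added for 30 - 60 minutes at room temperature; luminescence read.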
DRD3 antagonist: D3 dopamine receptor (human) antagonism; D3R cells, DiscoveRx beta-arrestin luminescence, antagonist mode; stronger effect = lower value; max response, negative = inhibition, %; 2.5% of 360,000 active; in the data active = max response below about -50%; inconclusive = no clear call, values can overlap the other calls
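Cells plated overnight at 1500 cells/well, then exposed to library compounds with dopamine controls for 90 minutes at 37 degrees C. DiscoveRx reagent added for 30–60 minutes at room temperature; luminescence read, quantitative HTS format.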
BRCA1 expr act: activators of BRCA1 expression. MCF7-BRCA1-FFLuc reporter, luminescence, 48 h; response scale: scaled: vehicle 0%, 10 µM genistein 100%. Potency, µM (highest dose often 46.1 µM), most hits filed as activators. 1.1% of 380,000 active; also: nearly all actives have a fitted effect of over 80% in size
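Cells: MCF7-BRCA1-FFLuc, 2000/well. Exposure: 48 h, 37 °C, 5% CO2. Read: luminescence, 15 min post-substrate. Controls: genistein 10 microM (maximal activation), DMSO (neutral).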
B2AR arrestin: beta2AR (human) beta-arrestin recruitment activity | P07550 | beta-arrestin recruitment to beta2AR, cell-based reporter | Potency, µM (top dose mostly 46.1 µM), actives largely listed as activators | 0.02% of 330,000 active; also: nearly all actives have a fitted effect of over 65% in size
PTHR1 ag: agonists of human PTHR1 parathyroid hormone receptor; Q03431; HEK293 GP2 PTHR1 cells, GloSensor cAMP luminescence, 1 h; Potency, µM (titrated, usually from 115 µM), most hits filed as activators; 0.075% of 410,000 active; also: nearly all actives have a fitted effect of over 55% in size
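HEK-293-derived GP2 cells expressing PTHR1 and a GloSensor cAMP reporter, 3,000/well, plated overnight, given luciferin plus IBMX (each 0.5 mM as added) for 1 h at 37 °C, then compound for 1 h at 37 °C. Luminescence was read after 15 min at room temperature.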
RGS4 inh: blocks human RGS4-accelerated GTP hydrolysis. Transcreener GDP fluorescence polarization, RGS4-accelerated GTP hydrolysis. Potency, µM (highest dose often 114 µM), usual class: inhibitors. 0.039% of 390,000 active. AID 504845; also: nearly all actives have a fitted effect of over 75% in size
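MLSMR compounds (23 nl, pin-transferred) preincubated 10 min at room temperature with a 500nM (2x) first reagent, then RGS4 at 900nM (2x) plus Transcreener GDP mix added; fluorescence polarization (620/688 nm) read before and after 90 min at 30 °C.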
Large screens that a line does not name were inactive; ! = not confirmed by another sample. Unless noted, calls follow the shape of the dose curve; as a rule, active = well fitted curve in the direction sought with a large enough effect; inconclusive = small, poorly fitted or top-dose-only effect, or another doubt; inactive = no such curve, though single readings can be large; an effect the other way counts as inactive or inconclusive.

CCN(c1ccccc1)S(=O)(=O)c1cccc(C(=O)NCC(c2cccs2)N(C)C)c1 (stereo not drawn)	DRD3 antagonist -55.9
O=C(CCN1CCC(c2ccccc2)C1)c1ccc2c(c1)OCCO2 (stereo not drawn)	DRD3 antagonist -66
O=C(NCc1cccnc1)c1ccc2sc([C@@H]3O[C@H](CO)[C@H](O)[C@H](O)[C@H]3O)nc2c1	DRD3 antagonist -55.1 (no result: B2AR arrestin, RGS4 inh)
Cc1cc(C)c(C#N)c(SCC(=O)Nc2ccc(S(=O)(=O)Nc3onc(C)c3C)cc2)n1	DRD3 antagonist -54
Cc1ccccc1-c1noc(-c2ccc(N3CCCCC3)c([N+](=O)[O-])c2)n1	none (no result: DRD3 antagonist, B2AR arrestin)
CCN(c1ccccc1)c1nc2ccsc2c(=O)s1	none
C/C(=N\Nc1nnc(C)c(=O)[nH]1)C(=O)O	DRD3 antagonist -52
COc1ccc(C(=O)N2CCc3ccc(NC(=O)c4ccccn4)cc3C2)cc1F	none
Cc1ccc(NC(=O)Cn2c(-c3ccc(F)cc3)cnc2SCC(=O)Nc2c(C)cccc2C)cc1	DRD3 antagonist -71
COc1ccc(/C(C)=N/NC(=O)c2sccc2-n2cccc2)cc1	none
COc1ccccc1CNC(=O)N1CCN(S(=O)(=O)c2ccccc2)CC1	D3 ag 30.4
CN1CCN(C(=S)NCCc2ccccc2)CC1	DRD3 antagonist -87, BRCA1 expr act inconclusive
Cc1nc(NCC2CCCO2)c2nnn(Cc3c(F)cccc3Cl)c2n1 (stereo not drawn)	none
Cc1ccc(OCC(=O)N2CCc3ccccc3C2)c(C)c1	none
c1ccc(N2CCN(Cc3ccsc3)CC2)nc1	D3 ag 53, DRD3 antagonist inconclusive
CCC(=O)N1CCN(c2ccc(Cl)cc2NC(=O)Cc2ccc(Cl)cc2)CC1	none
Cc1ccc(CNC(=O)c2cc(S(=O)(=O)N3CCCC(C)C3)cn2C)cc1 (stereo not drawn)	none (no result: DRD3 antagonist, B2AR arrestin)
COCC(=O)N(C)CC1CCCN(CCc2ccccc2OC)C1 (stereo not drawn)	DRD3 antagonist -64
CC(C#Cc1ccc2c(c1)COc1c3ccccc3nn1-2)OC(C)(C)C (stereo not drawn)	D3 ag 52.2
CCN(CC)S(=O)(=O)c1ccc2c(c1)N(CC(=O)Nc1ccc(F)cc1F)C(=O)C1CCCN21 (stereo not drawn)	none (no result: DRD3 antagonist, BRCA1 expr act, B2AR arrestin)
Cc1ccc(C(C)C)c(OCC(=O)Nc2ccc3c(c2)nc(CN2CCCC2)n3C)c1	DRD3 antagonist -67
Cc1ccc(C2(C)NC(=O)N(CC(=O)Nc3cc(C)on3)C2=O)cc1 (stereo not drawn)	none
O=C(CCNC(=O)Cn1cnc2ccccc2c1=O)NCC1CCCO1 (stereo not drawn)	none
O=c1oc2ccccc2c(Nc2cccc(O)c2)c1[N+](=O)[O-]	DRD3 antagonist -81
COCCCNCCCCOc1cccc(Br)c1	DRD3 antagonist -61.0
COc1cccc(CC2(CO)CCCN(CC3=Cc4cc(Cl)ccc4OC3)C2)c1 (stereo not drawn)	none
O=C(Nc1ccc2c(c1)OCO2)N1CCN(S(=O)(=O)c2ccc(Cl)cc2)CC1	none
O=C(NC1CCN(Cc2ccccc2)CC1)c1cccc(S(=O)(=O)Nc2ccc(F)cc2)c1	DRD3 antagonist inconclusive
COc1cccc(C2CC(=O)N(c3ccc(F)cc3)C3=C2C(=O)OC3)c1OC (stereo not drawn)	none (no result: DRD3 antagonist, BRCA1 expr act, B2AR arrestin)
COc1ccc(NC(=O)NCCC2=CCCCC2)cc1	BRCA1 expr act inconclusive
COc1ccc(CNCC(O)COc2cccc3c2OC(C)(C)C3)cc1 (stereo not drawn)	DRD3 antagonist inconclusive
Clc1ccc(CN2CCc3c([nH]c4ccccc34)C2)cc1Cl	none
Oc1ccc(F)cc1-c1cc(-c2ccc3c(c2)OCCO3)n[nH]1	DRD3 antagonist -52.8, BRCA1 expr act inconclusive
O=C(CCNC(=O)Cn1cnc2ccccc2c1=O)NCC1COc2ccccc2O1 (stereo not drawn)	DRD3 antagonist -57.9
CC1=C(C(=O)N2CCCCCC2)CC(CC(=O)NCC2CCCCC2)C(=O)N1Cc1ccc(F)cc1 (stereo not drawn)	DRD3 antagonist -64 (no result: B2AR arrestin, RGS4 inh)
CC(C)(C)c1ccc(Cn2nnc3c(=O)[nH]c(C4CCN(C(=O)c5ccco5)CC4)nc32)cc1	D3 ag 32
NC(=O)CC(NC(=O)c1ccccc1)c1ccc(NC2CCN(Cc3ccccc3)CC2)c([N+](=O)[O-])c1 (stereo not drawn)	none
CC(C)(C)c1ccc(NC(=S)NCCc2ccccn2)cc1	none
CS(=O)(=O)N1CCc2cc(C(=O)Nc3cccc(F)c3)ccc21	BRCA1 expr act 11µM (no result: DRD3 antagonist, B2AR arrestin)
Clc1ccc(SCCOCCN2CCc3ccccc3C2)cc1	DRD3 antagonist -88

Bioassay records: PubChem, National Center for Advancing Translational Sciences (NCATS)
